High-throughput results as filed in PubChem.
RORgamma inh – blocks mouse ROR gamma transcriptional activity | Potency, µM (highest dose often 53.6 µM), for the others: at the highest dose activity change, negative = inhibition, actives largely listed as inhibitors | 310,000 compounds, 5.4% hits | Drosophila S2 Gal4-RORgamma UAS-luciferase reporter, 20 h; also: nearly all actives have a fitted effect of over 60% in size
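Luminescence from a UAS-regulated Photinus luciferase reporter in stably transfected Drosophila Schneider cells is measured; decreased signal marks ROR gamma inhibition. Fusion expression is induced by 700 uM copper sulfate for 20 hr.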
ELG1 DNA repair – blocks ELG1-dependent DNA repair in HEK293T cells. HEK293T ELG1-luciferase reporter, luminescence, 16 h; DNA damage induced by 5-fluorouridine. Potency, µM (highest dose often 46.1 µM), inactives show top-dose activity change, negative = inhibition, usual class: inhibitors. 330,000 compounds, 2.3% hits. AID 504467; also: nearly all actives have a fitted effect of over 55% in size
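DMSO vehicle served as the neutral condition. Each well held 2,000 cells given 5-fluorouridine plus compound; after 16 hr at 37 °C/5% CO2, ONE-Glo was added and luciferase measured 30 min later.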
12-LOX inh – ALOX12 (human) lipoxygenase inhibition. Potency, µM (doses to about 108 µM), inactives show at the highest dose activity change, negative = inhibition, most hits filed as inhibitors. 580,000 compounds, 1.1% hits. purified 12hLO, xylenol orange hydroperoxide absorbance. AID 1671190. P18054
Target sequence (P18054 whole entry, looked up): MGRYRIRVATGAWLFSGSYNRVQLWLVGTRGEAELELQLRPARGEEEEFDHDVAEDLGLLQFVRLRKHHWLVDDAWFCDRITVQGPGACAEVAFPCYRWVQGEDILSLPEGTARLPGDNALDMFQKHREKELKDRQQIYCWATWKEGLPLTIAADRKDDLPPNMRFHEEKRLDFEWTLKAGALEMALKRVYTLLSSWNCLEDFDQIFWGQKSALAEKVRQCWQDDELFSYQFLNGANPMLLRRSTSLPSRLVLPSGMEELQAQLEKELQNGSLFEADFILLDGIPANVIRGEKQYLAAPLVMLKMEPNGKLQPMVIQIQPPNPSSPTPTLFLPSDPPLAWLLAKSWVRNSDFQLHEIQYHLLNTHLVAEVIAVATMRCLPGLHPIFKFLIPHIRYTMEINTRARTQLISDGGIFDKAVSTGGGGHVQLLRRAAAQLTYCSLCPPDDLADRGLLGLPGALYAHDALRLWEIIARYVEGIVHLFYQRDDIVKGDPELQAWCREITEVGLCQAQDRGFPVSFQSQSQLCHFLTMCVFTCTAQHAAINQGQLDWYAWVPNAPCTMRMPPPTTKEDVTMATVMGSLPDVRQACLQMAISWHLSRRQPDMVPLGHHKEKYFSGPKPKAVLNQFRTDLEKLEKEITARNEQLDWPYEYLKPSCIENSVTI
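Purified human 12hLO (150 nM final) in 25 mM Hepes, 0.01% Triton X-100, pH 7.0 was preincubated 15 min at room temperature with compound. Then 40 uM arachidonic acid was added, 30 min. Hydroperoxide was read by Fe-XO absorbance ratio 573/405 nm.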
DT40 TDP1 no CPT – qHTS for Inhibitors of human tyrosyl-DNA phosphodiesterase 1 (TDP1): qHTS in cells in absence of CPT; DT40 Tdp1-/- hTDP1 cells, no CPT, ATP luminescence, 48 h; Potency, µM (top dose mostly 46.2 µM), without a hit: at the highest dose activity change, negative = growth inhibition, hits mostly inhibitors; 420,000 compounds, 15% hits; AID 686978, 2013; also: nearly all actives have a fitted effect of over 55% in size
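Growth of hTDP1-complemented DT40 Tdp1-knockout cells is measured by ATP luminescence after at least 48 hr compound exposure at 37 °C, with DMSO substituting for the 20 nM CPT used in the parallel screen.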
Gal4-VP16 FLuc – inhibits Gal4-VP16 luciferase reporter, ROR gamma counter-screen; Drosophila S2 Gal4-VP16 UAS-luciferase, luminescence, 20 h; 310,000 compounds, 3.5% hits; Potency, µM (titrated, usually from 53.6 µM), inactives show top-dose activity, negative = inhibition, most hits filed as inhibitors; AID 2546;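 also: Gal4-VP16 expression switched on by copper sulfate through the metallothionein promoter; nearly all actives have a fitted effect of over 50% in size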
TDP1 cell CPT – growth inhibition of DT40 Tdp1-/-;hTDP1 cells with camptothecin (screen for TDP1 inhibitors). Potency, µM (titrated, usually from 46.2 µM), for inactives: at the top dose activity change, negative = growth inhibition, most hits filed as inhibitors. 420,000 compounds, 12% hits. chicken DT40 Tdp1-/-;hTDP1 cells + 20 nM CPT, ATP luminescence, 48 h. AID 686979; also: nearly all actives have a fitted effect of over 55% in size
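Chicken DT40 Tdp1-/- cells stably complemented with human TDP1 were seeded at 400 cells/well in medium containing 20 nM camptothecin, exposed to pin-transferred compounds, and grown at 37 °C for at least 48 hr. Viability was read as ATP luminescence.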
Numbers without * were called inactive; ? = inconclusive; . = not tested or not shown; [ ] = another dose, or the depositor's remark. Shown are actives, neighbours in structure and some others; about 15% of the full set was active somewhere. Calls follow the shape of the dose curve; as a rule, active = well fitted curve in the direction sought with a large enough effect; inconclusive = small, poorly fitted or top-dose-only effect, or another doubt; inactive = no such curve, though single readings can be large; an effect the other way counts as inactive or inconclusive. % is scaled to controls: 0 for no effect and ±100 for the full control effect; potency is read from the fitted curve at half-maximal effect.

SMILES	RORgamma inh	ELG1 DNA repair	12-LOX inh	DT40 TDP1 no CPT	Gal4-VP16 FLuc	TDP1 cell CPT
CCc1ccccc1N(C(C)=O)c1nc(CCl)cs1	-26%	?	-8%	23µM*	3%	15µM*
O=C(c1ccccc1F)N1CCN(c2cnn(-c3cccc(Cl)c3)c(=O)c2Cl)CC1	25%	?	-18%	21µM*	?	?
Cc1ccc2cc(C)c(SCC(=O)Nc3ccc(S(=O)(=O)N4CCCC4)cc3)nc2c1	-27%	?	1%	?	-7%	?
Cc1ccc(Cn2c(CNC(=O)c3ccc(Cl)c([N+](=O)[O-])c3)nc3cccnc32)cc1	.	.	-11%	?	.	?
Cc1ccccc1C(=O)N1CCC(CCC(=O)NCCc2c[nH]c3ccccc23)CC1	.	.	0%	.	.	.
O=S(=O)(c1ccc(NC(=S)N/N=C/c2ccc(N3CCOCC3)cc2)cc1)N1CCOCC1	?	-17%	-15%	3.7µM*	6.3µM*	4.1µM*
CC[C@H]1CN(C(C)=O)CC[C@H]1CC(=O)Nc1nccs1	.	.	27%[176 µM]	.	.	.
Cc1cc(S(=O)(=O)Nc2cccc(C(F)(F)F)c2)sc1C(=O)O	.	.	-18%	.	.	.
COc1cc2c3nnc(-c4ccc(F)cc4)c-3cn(Cc3cccc(C)c3)c2cc1OC	?	-25%	?	2.6µM*	10µM*	1.8µM*
COc1ccc(-c2noc(CSc3nc4ccc(Cl)cc4o3)n2)cc1	.	.	-5%	.	.	.
Cc1cc(C)n2c(NC3CCCC3)c(-c3ccc(F)cc3)nc2n1	.	.	?	18µM*	.	?
O=C(Nc1ccccc1)Nc1ccncc1	14%	?	0%	21µM*	3%	?
CCOC(=O)[C@]12CCC=C1N(Cc1ccco1)C(=O)[C@H](CC(=O)NCC13CC4CC(CC(C4)C1)C3)C2	.	.	0%	?	.	?
CCn1c(CNC(=O)COc2ccc(C(C)C)cc2)nnc1SCC(=O)Nc1cc(F)ccc1C	?	?	22µM*	?	-3%	?
COc1ccc(C)cc1NC(=O)c1nnn(-c2c(C)cccc2C)c1C	.	.	-23%	16µM*	.	?
S=c1[nH]nc(-c2ccccc2)n1Cc1ccccc1	2.5µM*	-17%	?	-6%	14µM*	-11%
COc1cccc(-c2csc(N3CCN(C(=O)NC45CC6CC(CC(C6)C4)C5)CC3)n2)c1	-4%	23µM*	0%	13µM*	3%	?
COC(=O)Cn1c(CCS(=O)(=O)c2ccc(C)cc2)nc2ccccc21	3%	0%	-10%	?	2%[0.365 µM]	?
CCN(CC)C(=O)Cn1cc(SCC(=O)NC)c2ccccc21	-3%	6%	-17%	1%	2%	5%
COc1ccc(-c2coc3c(CN4CCCCC4C)c(O)ccc3c2=O)cc1 (centres undefined)	5%	?	11%	18µM*	0%	6.5µM*
CC(=O)Oc1ccc(C(=O)Nc2cccc(C(=O)c3cccc(NC(=O)c4ccc(OC(C)=O)cc4)c3)c2)cc1	14%	23µM*	-28%	23µM*	?	?
N#Cc1cccc(CNCC(c2ccccc2)N2CCCC2)c1 (centres undefined)	.	.	6%	.	.	.
COc1ccc(CNC(=O)c2ccc3c(c2)N(Cc2ccccc2)CCS3)cc1	.	.	-18%	15µM*	.	?
